Experimental data published in PubChem BioAssay.
The source made the active and inactive calls. Unless noted, how the calls were made is not given here.

What was measured:
[1] = liver-stage malaria parasite load reduction – cell-based, known kinase inhibitor set, luminescence, hepatoma host viability (AID 624392); details: Plasmodium liver stage in hepatoma cells, luciferase luminescence, concentration not given here; liver cell % of control: measured here: host liver cell viability; parasite % of control: stronger effect = lower value;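 further: infected cells incubated roughly two days before readout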
[2] = altered dexamethasone sensitivity, NF-kB reporter, cell-based, luciferase, IL-1B stimulus (AID 624486); details: IL-1B + dexamethasone, luminescence; percent of negative control (+Dex): actives lie on both sides, concentration not given here; z-score: measured here: IL-1B alone, no Dex;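 on percent of negative control (+Dex): 100% = mean signal of vehicle control wells on the plate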
[3] = molecular target: Cellular tumor antigen p53 (Homo sapiens) (UniProt P04637); assay: GFP-p53 level modulators in HPV16+ cells – imaging, known kinase inhibitor set, EGFP/DsRed ratio (AID 1053116); details: GFP-p53 stability, stronger effect = higher value; EGFP object count: measured here: GFP-p53 positive objects count;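 further: cells exposed to compounds for 24 h at 37 °C before reading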
Sequence of Cellular tumor antigen p53 (Homo sapiens) (P04637 whole entry, looked up): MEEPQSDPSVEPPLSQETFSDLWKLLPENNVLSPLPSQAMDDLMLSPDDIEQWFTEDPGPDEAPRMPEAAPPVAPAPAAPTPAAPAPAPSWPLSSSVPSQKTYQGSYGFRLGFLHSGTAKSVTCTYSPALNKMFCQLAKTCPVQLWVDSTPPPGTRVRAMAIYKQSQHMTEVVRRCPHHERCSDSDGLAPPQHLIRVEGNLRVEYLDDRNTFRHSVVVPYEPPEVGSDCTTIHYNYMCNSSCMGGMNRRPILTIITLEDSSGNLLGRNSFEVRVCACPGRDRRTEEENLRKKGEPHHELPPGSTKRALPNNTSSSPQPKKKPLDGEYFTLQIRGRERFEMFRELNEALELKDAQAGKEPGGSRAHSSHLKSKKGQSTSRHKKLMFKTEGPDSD

[4] = inducers of IRF3 signaling, differentiated THP-1 – cell-based, PMA-stimulated THP-1, luminescence (AID 1053176); details: PMA-differentiated THP-1, IRF3 reporter luminescence; stronger effect = higher value
[5] = C. elegans survival during P. aeruginosa infection – whole organism (AID 651566);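 further: tested at 14 µM; sign flipped so higher z means a lower ratio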; details: C. elegans killed by P. aeruginosa, survival ratio
[6] = pro-inflammatory signaling induction in mouse macrophages – cell-based, murine, luminescence (AID 652131); details: murine macrophage pro-inflammatory reporter, stronger effect = higher value
[7] = MELAS cybrid and Rieske KO viability enhancers – cell-based, MELAS cybrids, Rieske KO mouse fibroblasts, CellTiter-Glo, primary screen (AID 1508586;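 active means mean z-score across replicates of 1.96 or higher in either the MELAS or the Rieske mutant cell line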;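 further: z relative to plate mean and SD of compound and empty wells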); details: low glucose
[8] = MELAS cybrid survival, CellTiter-Glo 48 h, stronger effect = higher value
[9] = Rieske KO mouse fibroblast survival, CellTiter-Glo 72 h

**Q.** What does the source list for Cn1cc(C2=C(c3cccc(OCC(O)CO)c3)C(=O)NC2=O)c2cc(F)ccc21 (centres undefined)?
**A.** liver cell % of control [1]: 125%; parasite % of control [1]: 31.6% (inactive); percent of negative control (+Dex) [2]: 97% (inactive); z-score [2]: 0.67; EGFP object count [3]: 8; EGFP/DsRed ratio [3]: 0.21 (inactive); fraction signal [4]: -0.0075 (inactive)

**Q.** With Nc1c(C(=O)c2cccc(-c3ccncc3)c2)cnn1-c1ccc(F)cc1 as the compound, how does the liver cell % of control [1] read?
**A.** 101%

**Q.** And the parasite % of control [1]?
**A.** 36.5% (inactive)

**Q.** What about the percent of negative control (+Dex) [2] of the same compound?
**A.** 95.5% (inactive)

**Q.** And the z-score [2]?
**A.** 0.895

**Q.** And the EGFP object count [3]?
**A.** 2

**Q.** And the EGFP/DsRed ratio [3]?
**A.** 0.219 (inactive)

**Q.** And the fraction signal [4]?
**A.** -0.003 (inactive)

**Q.** What does the source list for Cn1cc(C2=C(c3cn(CCSC(=N)N)c4ccccc34)C(=O)NC2=O)c2ccccc21?
**A.** liver cell % of control [1]: 92.2%; parasite % of control [1]: 26.4% (inactive); percent of negative control (+Dex) [2]: 96.5% (inactive); z-score [2]: 0.445; EGFP object count [3]: 2.5; EGFP/DsRed ratio [3]: 0.00335 (inactive); fraction signal [4]: -0.018 (inactive)

**Q.** Which results are given for Fc1ccc(-c2ncn(C3CCNCC3)c2-c2ccnc(Oc3ccc(F)c(F)c3)n2)cc1?
**A.** liver cell % of control [1]: 83%; parasite % of control [1]: 166% (inactive); percent of negative control (+Dex) [2]: 106% (inactive); z-score [2]: 1.34; z-score [5]: 0.595 (inactive); z-score [6]: 0.167 (inactive); fraction signal [4]: 0.003 (inactive); z-score [7, 8]: -0.134 (inactive); z-score [7, 9]: -0.514

**Q.** For Cn1cc(C2=C(c3c4n(c5ccccc35)CCCCC4)C(=O)NC2=O)c2ccccc21, which liver cell % of control [1] is on record?
**A.** 80.1%

**Q.** And the parasite % of control [1]?
**A.** 66.1% (inactive)

**Q.** And the percent of negative control (+Dex) [2]?
**A.** 100% (inactive)

**Q.** What about the z-score [2] of the same compound?
**A.** -0.31

**Q.** What about the EGFP object count [3] of the same compound?
**A.** 7

**Q.** What about the EGFP/DsRed ratio [3] of the same compound?
**A.** 0.223 (inactive)

**Q.** And the fraction signal [4]?
**A.** -0.005 (inactive)

**Q.** Which liver cell % of control [1] does the source give for COc1ccc(N2Cc3cnc(Nc4ccccc4)nc3N(C3CCC(O)C3)C2=O)cc1 (centres undefined) here?
**A.** 114%

**Q.** And the parasite % of control [1]?
**A.** 234% (inactive)

**Q.** What about the percent of negative control (+Dex) [2] of the same compound?
**A.** 67% (active)

**Q.** And the z-score [2]?
**A.** -1.67

**Q.** What about the EGFP object count [3] of the same compound?
**A.** 1.5

**Q.** What about the EGFP/DsRed ratio [3] of the same compound?
**A.** 0.0589 (inactive)

**Q.** And the fraction signal [4]?
**A.** -0.007 (inactive)

**Q.** Which liver cell % of control [1] does the source give for Cn1c(=O)c(Oc2cccc(F)c2)cc2cnc(NC3CCOCC3)nc21 here?
**A.** 112%

**Q.** What about the parasite % of control [1] of the same compound?
**A.** 65.8% (inactive)

**Q.** What about the percent of negative control (+Dex) [2] of the same compound?
**A.** 101% (inactive)

**Q.** And the z-score [2]?
**A.** 0.78

**Q.** What about the EGFP object count [3] of the same compound?
**A.** 4

**Q.** What about the EGFP/DsRed ratio [3] of the same compound?
**A.** 0.127 (inactive)

**Q.** What about the fraction signal [4] of the same compound?
**A.** 0.0015 (inactive)

**Q.** Which liver cell % of control [1] does the source give for COc1cccc(F)c1C(=O)c1cnc(NC2CCN(S(C)(=O)=O)CC2)nc1N here?
**A.** 93.1%

**Q.** What about the parasite % of control [1] of the same compound?
**A.** 512% (inactive)

**Q.** What about the percent of negative control (+Dex) [2] of the same compound?
**A.** 116% (inactive)

**Q.** And the z-score [2]?
**A.** 2.08

**Q.** And the EGFP object count [3]?
**A.** 3.5

**Q.** What about the EGFP/DsRed ratio [3] of the same compound?
**A.** 0.124 (inactive)

**Q.** What about the fraction signal [4] of the same compound?
**A.** -0.018 (inactive)

**Q.** For Fc1ccc(-c2ncn(C3CCNCC3)c2-c2ccnc(Oc3cccc(F)c3)n2)cc1, which liver cell % of control [1] is on record?
**A.** 80.2%

**Q.** And the parasite % of control [1]?
**A.** 175% (inactive)

**Q.** What about the percent of negative control (+Dex) [2] of the same compound?
**A.** 111% (inactive)

**Q.** And the z-score [2]?
**A.** 0.615

**Q.** And the z-score [5]?
**A.** -0.555 (inactive)

**Q.** And the z-score [6]?
**A.** -0.299 (inactive)

**Q.** What about the fraction signal [4] of the same compound?
**A.** -0.0075 (inactive)

**Q.** What about the z-score [7, 8] of the same compound?
**A.** -0.13 (inactive)

**Q.** What about the z-score [7, 9] of the same compound?
**A.** -0.344

**Q.** Which results are given for Nc1c(C(=O)c2cccc(C(O)CO)c2)cnn1-c1ccc(F)cc1 (centres undefined)?
**A.** liver cell % of control [1]: 101%; parasite % of control [1]: 60.5% (inactive); percent of negative control (+Dex) [2]: 110% (inactive); z-score [2]: 1.48; EGFP object count [3]: 4.5; EGFP/DsRed ratio [3]: 0.197 (inactive); fraction signal [4]: 0.0035 (inactive)
